Assay outcomes as filed in PubChem BioAssay.
PI5P4K alpha inh – qHTS for Inhibitors of phosphatidylinositol 5-phosphate 4-kinase (PI5P4K); Phosphatidylinositol 5-phosphate 4-kinase type-2 alpha (Homo sapiens), P48426; max response, %; PI5P4Kalpha enzyme, ADP-Glo luminescence, 60 min; active compounds read low; 330,000 compounds, 1.2% hits; AID 652105, 2013; active = max response of -50% or lower; inconclusive = between -30% and -50%; inactive = -30% or higher; note: value at the top dose of about 77 µM
Target sequence (P48426 whole entry, looked up): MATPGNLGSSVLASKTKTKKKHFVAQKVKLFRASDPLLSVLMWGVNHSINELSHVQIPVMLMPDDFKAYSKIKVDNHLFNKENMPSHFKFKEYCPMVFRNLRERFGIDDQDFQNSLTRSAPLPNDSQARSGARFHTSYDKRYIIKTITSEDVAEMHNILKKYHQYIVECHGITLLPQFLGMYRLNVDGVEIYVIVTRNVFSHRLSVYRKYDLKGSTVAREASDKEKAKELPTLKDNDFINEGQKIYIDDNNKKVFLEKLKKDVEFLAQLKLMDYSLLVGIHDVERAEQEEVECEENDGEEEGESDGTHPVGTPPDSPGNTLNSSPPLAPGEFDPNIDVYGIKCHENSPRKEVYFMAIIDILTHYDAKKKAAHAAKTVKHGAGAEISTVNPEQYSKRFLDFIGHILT
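Human PI5P4Kalpha with substrate in 0.038 M HEPES pH 7.4, 0.28 mM EGTA, 0.1% CHAPS, 5% DMSO; reaction started with 5 microM ATP (final), 60 min at room temperature. ADP formed read by ADP-Glo luminescence.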
PI4K2A block – qHTS for small molecular inhibitors of PI4K2A; 420,000 compounds, 0.13% hits; Phosphatidylinositol 4-kinase type 2-alpha (Homo sapiens), Q9BTU6; purified PI4K2A, ADP-Glo luminescence, 1 h; active compounds read low; activity change, negative = inhibition, % at 76.9 µM; in the data active = activity change below about -50%; inconclusive = mostly about -30% to -49%;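 note: -100% = wells without enzyme as full effect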
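Compounds are screened against recombinant PI4K2A using PI as substrate and ATP, the latter dispensed at 300 microM. Reactions run one hour at ambient temperature before ADP-Glo detection; full inhibition defined by wells lacking enzyme.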
Pin1 inh – qHTS Assay to Find Inhibitors of Pin1. Potency, µM (highest dose often 115 µM), for the others: at the highest dose activity, negative = inhibition, most hits filed as inhibitors. Pin1 FP peptide displacement, HiFluor488, 10 min. AID 504891, 2011. 390,000 compounds, 0.009% hits; active = well fitted inhibition curve with a large enough effect in the polarisation, with a control signal flat, not every such curve was filed as active; inconclusive = small, poorly fitted or top-dose-only effect, or effect the other way, or a change in a side signal; inactive = no such curve, though single readings can be large or run the other way; the % refers to the polarisation; note: potency is the fitted concentration of half-maximal effect
Target sequence (Q13526 whole entry, looked up): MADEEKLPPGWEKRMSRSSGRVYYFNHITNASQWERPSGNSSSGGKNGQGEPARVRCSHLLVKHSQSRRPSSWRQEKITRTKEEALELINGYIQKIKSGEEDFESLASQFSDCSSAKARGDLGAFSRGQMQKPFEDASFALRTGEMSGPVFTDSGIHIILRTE
Tb PGK inh – qHTS Assay to Find Inhibitors of Phosphoglycerate Kinase; PGK/GAPDH coupled, Kinase-Glo luminescence, 60 min; Potency, µM (series often up to 57.5 µM), inactives show at the highest dose activity change, negative = inhibition, hits mostly inhibitors; 380,000 compounds, 0.043% hits; AID 602233, 2012; note: potency is the fitted concentration of half-maximal effect; nearly all actives have a fitted effect of over 60% in size
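Recombinant glycosomal PGK reaction used 1,3-bisphosphoglycerate generated in-well by GAPDH (100nM final) in 100mM TEA pH 7.6, 5mM MgCl2, 0.01% Tween-20. After 60 minutes at room temperature, ATP was read by Kinase-Glo Plus luminescence end-point.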
Tb PFK block – qHTS Assay to Find Inhibitors of T. brucei phosphofructokinase; T. brucei PFK, ADP-Glo luminescence; Potency, µM (series often up to 57.5 µM), for inactives: at the highest dose activity, negative = inhibition, hits mostly inhibitors; 330,000 compounds, 0.17% hits; AID 485367, 2010;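 note: potency is the fitted concentration of half-maximal effect; 0% = uninhibited 1x PFK enzyme wells and -100% = no-enzyme wells; nearly all actives have a fitted effect of over 60% in size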
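Luminescent ADP detection (ADP-Glo, two-step: ATP depletion then ADP-to-ATP conversion for luciferase) reported PFK activity after 45 min room-temperature reaction of 1.25 nM enzyme with 0.5 mM F6P and 0.1 mM ATP at pH 8.0.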
* = called active by the depositor; i = inactive; ? = inconclusive; . = not tested or not shown; [ ] = remark or other dose. Many of the other results were omitted from the sample, so hits are more common in it than they were. Unless noted, calls come from the whole dose curve; as a rule, active = well fitted curve in the direction sought with a large enough effect; inconclusive = small, poorly fitted or top-dose-only effect, or another doubt; inactive = no such curve, though single readings can be large; an effect the other way counts as inactive or inconclusive. Unless noted, % is set by controls: 0 for no effect and ±100 for the full control effect.

SMILES	PI5P4K alpha inh	PI4K2A block	Pin1 inh	Tb PGK inh	Tb PFK block
Cc1cccc(C)c1NC(=O)CN1C(=O)CCSc2ccc(S(=O)(=O)N3CCCC3)cc21	-6	-2	-8%	-1%	2%
C[C@@H]1COC(=O)[C@H](Cc2ccc(F)cc2)C/C=C\C[C@@H](CC(=O)NCCO)C(=O)N1	-7	1	-4%	-6%	7%
N#Cc1c(-c2ccco2)cc(-c2ccc(F)cc2)nc1N	-64*	-3	?	-3%	-2%
Clc1ccc(OCc2nc(-c3ccc(Br)o3)no2)cc1	-2	0	2%	-2%	-2%
O=C(c1cc2cc(Cl)cc(Cl)c2oc1=O)N1CCOCC1	6	3	1%	4%	-3%
COc1ccc(OC)c(-c2c3c([nH]c(=S)c2C#N)CCCC3)c1	-58*	0	5%	10%	-4%
Cc1ccc(C(=O)Nc2scc(-c3ccccc3)c2C(=O)O)cc1	0	-6	10%	i	.
CNCc1ccccc1Sc1ccc(O)c(O)c1	?	1	?	0%	-28%
O=C1N=C(N2C=CC(=C3C=CNC=C3)C=C2)/C(=C/N=NC(=O)c2ccccc2O)S1	-61*	-5	?	?	?
CCn1c(COc2ccc(C)cc2)nnc1SCC(=O)c1ccc(-c2ccccc2)cc1	.	3	.	.	.
Cc1ccc(-c2[nH]c(=S)[nH]c(=O)c2C#N)cc1	-72*	-6	4%	6%	-1%
Cc1ccsc1/C=N/Nc1nc(=O)[nH]nc1C	?	-71*	-4%	28µM*	-30%
CCn1c(C)nc2cc(-c3nc4n(n3)Cc3ccccc3-4)ccc21	?	-69*	8%	?	-19%
O=C(CSc1c2c(nc3ccccc13)CCCC2)NCc1ccco1	2	-4	-8%	9%	-5%
O=[N+]([O-])c1ccc(/C=N/Nc2ccccn2)cc1	-2	-3	49%	-5%	-3%
Cc1ccc(S(=O)(=O)Nc2ccc(C(=O)NCc3cccnc3)cc2)cc1	-2	4	-10%	-10%	?
O=C(c1cccs1)N1CCCC(c2nc3c(nnn3Cc3ccc(F)cc3)c(=O)[nH]2)C1 (stereo unspecified)	17	-13	7%	7%	0%
COC(=O)C1=C[C@@H](C(=O)OC)C2C3=C(C(=O)C24CCCCC4)[C@H](C)n2c(=O)n(-c4ccccc4)c(=O)n2[C@@H]3C1 (stereo partly specified)	-4	-1	19%	-3%	.
Cc1ccc(S(=O)(=O)N2CCN(C(=O)CCc3nc4ccccc4c(=O)[nH]3)CC2)c(C)c1	-13	-2	4%	-3%	-6%
CC(=O)c1ccc(N2C(=O)C3C(C2=O)C(C(=O)c2ccc(Cl)cc2)N2CCCC32)cc1 (stereo unspecified)	-54*	-8	?	-8%	0%
CCCCN(CC)S(=O)(=O)c1ccc(C(=O)N(CCCN(C)C)c2nc3cc(C)cc(C)c3s2)cc1	0	2	6%	-7%	-1%
CN(C)c1ccc(-c2n(C)c3ccccc3[n+]2C)cc1	.	-2	-3%	8%[11.5 µM]	8%
N#C/C(=C\c1coc2ccc(O)cc2c1=O)C(=O)Nc1nc2ccccc2s1	-101*	-8	?	?	-3%
COc1cccc(C=Nc2ccc3c(c2)OCCO3)c1O	-13	-63*	-9%	?	0%
N#C/C(=C\c1coc2ccccc2c1=O)C(N)=S	?	10	?	-12%	-17%
SMILES	PI5P4K alpha inh	PI4K2A block	Pin1 inh	Tb PGK inh	Tb PFK block
Cc1cc(=O)oc2cc(OCC(=O)Nc3nnc(CC(C)C)s3)ccc12	1	2	16%	-6%	8%
COCC(C)n1c(C)cc(C(=O)COC(=O)c2ccc3ncsc3c2)c1C (stereo unspecified)	-4	2	-7%	4%	-1%
O=C(O)c1ccc(/C=N/NC(=O)c2ccc(NS(=O)(=O)c3cccs3)cc2)cc1	?	7	1%	-6%	0%
Nc1nnc(CC(=O)N/N=C/c2ccc(-c3ccccc3Cl)o2)s1	-53*	-4	14%	-10%	7%
Nc1c(SCCC(=O)O)ccc2c1C(=O)c1ccccc1C2=O	-87*	-21	?	-16%	21%
CCOC(=O)N1CCN(c2cc(NCCC(=O)O)c3c4c(onc24)-c2ccccc2C3=O)CC1	?	-57*	?	?	-17%
CCOC(=O)c1sc(N2C(=O)C(O)=C(C(=O)c3ccco3)C2c2cccc([N+](=O)[O-])c2)nc1C (stereo unspecified)	-68*	-1	-15%	3%	-1%
O=C(NN1C(=O)/C(=C/C=C/c2ccccc2)SC1=S)c1ccncc1	-24	-7	29%	-9%	1%
COc1ccc(O)c(C(c2c(C)[nH][nH]c2=O)c2c(C)[nH][nH]c2=O)c1	-8	-62*	-2%	-5%	3%
CCNc1nc2[nH]c(=O)c3c(c2s1)OC(N)=C(C#N)C3c1ccc(C)cc1 (stereo unspecified)	-67*	-5	?	8%	0%
CCC(C)[C@H]1CNC(=S)N1CCc1cc(C(F)(F)F)cc(C(F)(F)F)c1 (stereo partly specified)	15	-2	-6%	-9%	-3%
N#C/C(=C\c1ccc(C(=O)O)cc1)c1ccccn1	?	-65*	-8%	-19%	0%
O=c1c2cc([N+](=O)[O-])ccc2sn1-c1ccccc1	-100*	3	.	-3%	.
CCc1nnc(NS(=O)(=O)c2ccc(NC(=O)c3cccc4ccccc34)cc2)s1	5	1	1%	1%	16%
Cc1cccc(C)c1NC(=O)CSc1nnc(-c2ccco2)c(-c2ccco2)n1	-69*	-22	?	?	?
CC(C)C1C(C#N)=C(N)SC(N)=C1C#N	-9	11	-4%	-7%	?
O=C(CSc1ncccc1C(=O)O)Nc1ccc2c(c1)OCCO2	-52*	-1	-16%	i	4%
Cc1ccc(S(=O)(=O)/N=C2/NC(=O)/C(=C\c3cc(Br)cc(Br)c3O)S2)cc1	-78*	-8	?	?	?
Cc1ccccc1NC(=O)CSc1nnc(-c2ccco2)c(-c2ccco2)n1	-66*	?	.	-16%	?
O=C1NN(c2ccccc2)C(=O)/C1=C\c1ccccc1	-1	-30	?	8%	11%
Oc1ccc(CCNc2c3ccccc3nc3ccccc23)cc1O	-11	1	0%	-4%	-25%
O=Cc1ccc(O)c(O)c1	-1	-2	0%	1%	-14%
CCCCN1C(=O)CC(Sc2ncccc2C(=O)O)C1=O (stereo unspecified)	-2	-1	6%	9%	2%
